Source: PubChem (National Center for Advancing Translational Sciences (NCATS))
Pf growth 96h – inhibits malaria parasite growth, 96 h. P. falciparum luciferase reporter growth, 96 h. Potency, µM (top dose mostly 28.7 µM), hits mostly inhibitors. 320,000 tested, 6.9% active. AID 504834
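Plates of compound plus infected erythrocytes (2% hematocrit, 0.05% parasitemia final) incubate 96 hours, 37 C, 5% CO2. Detection reagent added; reduced luminescence from the parasites' luciferase reporter flags inhibition.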
Pf growth 48h – P. falciparum growth inhibition at 48 hours (one generation); AID 504832; Potency, µM (doses to about 28.7 µM), most hits filed as inhibitors; 310,000 tested, 5.9% active; P. falciparum luciferase growth in erythrocytes, 48 h
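Here the parasites carry a stable luciferase gene and grow inside erythrocytes in Albumax-based RPMI medium with compound for one erythrocytic cycle. Activity is scored as loss of luminescent signal.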
SARS PLP yeast – blocks SARS-CoV papain-like protease in a yeast assay | S. cerevisiae expressing SARS-CoV PLpro, growth rescue | Potency, µM (top dose mostly 32.9 µM), actives largely listed as activators | 330,000 tested, 0.19% active; calls by dose curve; further: nearly all actives have a fitted effect of over 55% in size
Shiga inhibitor – inhibitors of Shiga toxin in Vero cells; Vero cells, Shiga toxin protein synthesis inhibition reporter; inhibition, % at 38.7 µM; 290,000 tested, 9.2% active; AID 2315; in the data active means inhibition mostly above about 28%, no sharp cut-off; inactive means mostly below about 43%
Cycloheximide cs – counter-screen for Shiga toxin inhibitors: cycloheximide protein synthesis inhibition | 300,000 tested, 12% active | max response, % | cell reporter, cycloheximide protein synthesis inhibition counterscreen; in the data active means max response mostly above about 13%, no sharp cut-off; inactive means mostly below about 14%; further: read at 38.3 µM for the half of the compounds with a filed dose
AMA1-RON2 inh – disrupts binding of P. falciparum AMA1 to RON2. AlphaScreen AMA1-biotinylated RON2 peptide binding. Potency, µM (series often up to 58.2 µM), hits mostly inhibitors. AID 720542. 360,000 tested, 0.2% active; further: nearly all actives have a fitted effect of over 45% in size
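AMA1 (3D7) with his tag at 25 nM final met compounds first, then biotinylated RON2 peptide at 25 nM; detection used donor plus acceptor beads, 10 µg/mL apiece, read by AlphaScreen after 30 min at room temperature.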
Numbers stand for hits; 0 = inactive; ? = inconclusive; - = not tested or not shown; + = active, no number; [ ] = remark or other dose. This is a sample that favours compounds with a hit; in the whole collection about 19% have one here. Unless noted, the call rests on the fitted dose curve; in most records, active means well fitted curve in the direction sought with a large enough effect; inconclusive means small, poorly fitted or top-dose-only effect, or another doubt; inactive means no such curve, though single readings can be large; an effect the other way counts as inactive or inconclusive.

SMILES	Pf growth 96h	Pf growth 48h	SARS PLP yeast	Shiga inhibitor	Cycloheximide cs	AMA1-RON2 inh
COc1ccc(OCCOc2ccccc2[N+](=O)[O-])cc1	0	0	0	0	39	0
O=C(CSc1nc2ccccc2c(=O)n1Cc1ccco1)c1ccccc1	0	0	0	0	24	0
O=C(Nc1ccc(Oc2ccc(NC(=O)c3ccco3)c(NC(=O)c3ccco3)c2)cc1)c1ccco1	0	?	0	0	0	0
CCOC(=O)[C@@H]1[C@H]2COc3ccc(Br)cc3[C@@H]2N2C(=O)N(c3ccc(C)cc3)C(=O)[C@]12C	13.1µM	?	0	0	0	0
CN(C(=O)CSc1nc(O)cc(=O)n1C1CCCC1)c1ccccc1	1.65µM	?	0	0	0	0
O=C1/C(=C\c2cccnc2)N2CCC1CC2	9.3µM	?	0	0	0	?
Cc1ccc2nc(-c3ccc(NC(=S)NC4CC(C)(C)NC(C)(C)C4)cc3)sc2c1	0	0	0	0	0	0
COc1ccc(/C=N/Nc2nnc(C)n2N)cc1OC	0	?	0	0	0	0
CCC(=O)N(CCC(Cc1ccccc1)c1ccc2c(c1)OCO2)Cc1ccccc1F (stereo not drawn)	12µM	?	0	0	0	0
CC(=O)Nc1ccc(NC(=O)c2ccc(CN3CCc4ccccc4C3)cc2)cc1	9.3µM	?	0	0	0	0
Cc1nn(C(=O)CNS(=O)(=O)c2ccccc2)c(C)c1Sc1ccc(Cl)cc1	0	0	0	0	0	0
O=C(Nc1sc2c(c1C(=O)NCc1ccco1)CCCC2)c1ccc2c(c1)OCO2	0	?	0	89	44	0
CCc1ccc(CN2CCN(Cc3cc(Br)ccc3O)CC2)cc1	1.2µM	0.23µM	0	0	0	?
COC(=O)Cn1nc(C)c2ccccc2c1=O	0	0	0	0	0	0
CSc1ccc(CN2CCN(C(=O)CC(C)C)CC2)cc1	0	0	0	-	0	0
CCC(=O)NC(=S)Nc1ccc(-c2nc3ccccc3s2)cc1	0	0	0	68.9	49.2	0
CCOC(=O)c1cc(-c2ccccc2)nc2c(O)cccc12	-	-	-	-	-	0
O=C(CN1CCN(c2ccccc2O)CC1)Nc1cccnc1Cl	?	0	0	0	0	?
CC(=O)N/C(=N\c1nc(C)cc(C)n1)Nc1ccc2ccccc2c1	0	0	0	125	40	0
CC(=O)NC12CC3CC(C1)CC(C(=O)N1CCN(S(=O)(=O)c4ccccc4C#N)CC1)(C3)C2	-	-	-	-	-	0
COc1cc(NC(=O)C/C(C)=N/NC(=O)Cc2ccccc2)c(OC)cc1Cl	0	0	0	0	0	0
C/C(CC(=O)Nc1ccc(Cl)cc1C(F)(F)F)=N\NC(=O)c1cccs1	0	0	0	91.4	54.3	0
Cc1cc(=O)oc(C)c1C(=O)NNC(=O)C1(C)CC1Br (stereo not drawn)	0	0	0	0	0	0
CCC(C)Sc1cccc(-c2nc3cc(C)ccn3c2NCc2ccccc2)c1 (stereo not drawn)	?	?	0	-	-	0
CCOc1cc2c(cc1OCC)C(c1ccc(F)cc1)NCC2 (stereo not drawn)	-	-	-	-	-	0
SMILES	Pf growth 96h	Pf growth 48h	SARS PLP yeast	Shiga inhibitor	Cycloheximide cs	AMA1-RON2 inh
CCCCCc1nnc(NC(=O)C2=COCCO2)s1	0	0	0	-	-	0
COc1cccc(NC(=S)NC2CC(C)CC(C)(C)C2)c1 (stereo not drawn)	-	-	-	-	-	0
CCOC(=O)Cc1csc(NC(=O)Nc2cccc(OC)c2)n1	10.4µM	?	0	0	17.3	0
Cc1ccc(NC(=S)NC(NC(=O)c2ccco2)C(Cl)(Cl)Cl)cc1 (stereo not drawn)	-	4.65µM	0	0	0	0
Cc1ccc(CN2C(=O)C(C)Oc3ccc(C)cc32)cc1 (stereo not drawn)	-	-	-	-	-	0
COc1cccc(CNCc2ccco2)c1O	11.7µM	0	0	0	0	0
CCNc1nc(OC)nc(N2CCC(Cc3ccccc3)CC2)n1	13.1µM	0	0	0	0	0
CCCOC(=O)c1ccc(Oc2cn[nH]c2-c2ccc(OCC(=O)NN)cc2O)cc1	9.3µM	?	0	0	0	0
O=C(CCSc1ccccc1)NC1CCCC1	0	0	0	0	28	0
CCOC(=O)c1csc(NC(=O)c2ccc(OC)c(OC)c2)n1	-	0	0	0	0	0
Cc1cccc(-c2csc(N3CCC(C(N)=O)CC3)n2)c1	0	?	-	-	-	-
Cc1ccc(/C=C(\C#N)C(=O)NCc2ccco2)o1	0	0	0	66	43	0
N#CCCN(C(=O)COc1ccc(Cl)cc1Cl)c1ccccc1	?	0	0	0	19	0
Cc1nnc(SCC(=O)Nc2ccc([N+](=O)[O-])cc2)n1CC1CCCO1 (stereo not drawn)	0	0	0	0	0	0
COc1cc2c(cc1OC)C(C(=O)O)C(c1ccc(C)o1)N(C)C2=O (stereo not drawn)	13µM	0	0	0	0	0
O=C1C[C@@H]2c3c(cccc3CN1Cc1ccc(Br)cc1)C[C@@H](O)[C@H]2O	-	-	-	-	-	0
COc1cc2ccccc2cc1C(=O)Nc1ccc(N2CCN(C(=O)C(C)C)CC2)cc1	14.7µM	11.7µM	0	0	0	0
CCCn1c(C)cc(C(=O)CSc2nc3nc(C)cc(C)n3n2)c1C	9.28µM	?	0	0	0	0
CC(C)CN(CC(C)C)C(=O)C12CCC(C)(C(=O)C1)C2(C)C (stereo not drawn)	0	0	?	0	0	0
Nc1ccc(N=Nc2ccc(O)cc2)c(N)n1	-	-	-	-	-	0
CCOc1ccccc1C(=O)NC(C(=O)NCCc1ccccn1)C(C)C (stereo not drawn)	-	-	0	-	-	0
Cc1cccc(N(C(=O)CCC(=O)Nc2cc(C)on2)C(C(=O)NC2CCCC2)c2cccnc2)c1 (stereo not drawn)	0	0	0	0	0	0
CCOc1ccc(NC(=O)CN2C(=O)NC3(CCCCCC3)C2=O)cc1	-	-	0	-	-	0
CCn1cc(C(=O)NCc2ccc3c(c2)OCO3)c(=O)c2cc(S(=O)(=O)N(C)C)ccc21	?	12µM	0	0	0	?
CCc1ccc(-c2csc3nc[nH]c(=O)c23)cc1	?	0	0	0	22.5	0
SMILES	Pf growth 96h	Pf growth 48h	SARS PLP yeast	Shiga inhibitor	Cycloheximide cs	AMA1-RON2 inh
CN(C)c1cc[n+](CC(=O)c2ccc(OC(F)F)cc2)cc1	0.74µM	0.74µM	0	0	0	0
CCC(C)(C)NC(=O)Cc1ccc(F)cc1	0	0	0	0	0	0
O=[N+]([O-])c1ccc(Sc2ncccn2)c([N+](=O)[O-])c1	3.3µM	13µM	0	0	0	0
COc1ccc(-c2ccc(CO)o2)cc1N	0	0	0	55	31	0
CN(C)CCNc1ccc2ncn3c4ccc(O)cc4c(=O)c1c23	-	-	-	-	-	0
COc1ccc(C(C#N)N2N=C(c3ccccc3)CC2c2ccccc2)cc1OC (stereo not drawn)	0	0	0	44	68	0
Cc1[nH]nc(N=CC2=C(O)CC(C)(C)CC2=O)c1-c1ccccc1	0	0	0	0	0	0
Nc1c(Cl)cc2c(c1Oc1ccccc1)C(=O)c1ccccc1C2=O	?	-	0	0	29.0	0
Cc1ccc(S(=O)(=O)N(C)c2ccc(C(=O)NCC(c3ccccc3)N3CCCC3)cc2)cc1 (stereo not drawn)	-	-	-	-	-	0
